Data on 14 compounds can be found in PubChem BioAssay (NCI).

Common to all, as to test: NCI-60 one-dose screen, 48 h (100 = growth as untreated, 0 = no growth, -100 = all killed)
Common to all, as to details: 10 µM unless noted

Test [1] relates to SK-MEL-2 melanoma.
Test [2] concerns EKVX NSCLC.
The subject of test [3] is SN12C renal.
The test system of test [4] is UO-31 renal.
Test [5] has as its system TK-10 renal.
Test [6] has as its system ACHN renal.
Test [7] relates to CAKI-1 renal.
In test [8] the test system is A498 renal.
The test system of test [9] is CCRF-CEM leukemia.
Test [10] concerns MOLT-4 leukemia.

Compounds without any hit were thinned out: in the full panel of roughly 83,000, 20% have a hit.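 Testing used 96-well plates and a 48-hour single-concentration exposure. Example: -40 means 40% of the starting cells died.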 Unmarked numbers belong to inactive results. The source made the active and inactive calls. How the source made its calls: active means growth percent below 10; inactive means the rest.

For the compound `O=[N+]([O-])c1cc2c(cc1Br)-c1ccccc1C2`, the growth in [1] was 101%; in test [2], 77.6%; in [3] it was 85.1%; in test [4], 70.5%; in test [5], 126%; in [6] it was 94.2%. Moreover, the growth in test [7] was 76.4%; in test [8], 95.1%; in test [9], 70.9%; in test [10], 88.8%.
For the compound `CCOC(=O)c1cn2c3c(cc(F)cc3c1=O)C(CC)c1ccccc1C2` (configuration not stated), the growth in test [1] is 96.8%; in [2] it was 99.7%; in test [3], 96.3%; in [4], -57.3% (active); in test [5] it was 111%; in test [6], 105%. The growth is 102% in test [7], 89.5% in test [8], 74.9% in [9] and 65.6% in [10].
For `COc1ccccc1/C=C/C(=O)/C=C/c1ccccc1O`, the growth in test [1] is 72.5%; in [2], 46.2%; in test [3], -18.7% (active); in test [4] it was -83.4% (active); in test [5] it was -0.117% (active); in test [6] it was -81.1% (active). The growth was -62.5% (active) in test [7], 108% in [8], -44.1% (active) in test [9] and -26.3% (active) in test [10].
Regarding `OB(O)c1ccccc1`, the growth in test [1] was 107%; in test [2], 108%; in test [3], 112%; in test [4], 91.3%; in test [5], 105%; in test [6], 107%. The growth is 96.5% in [7], 106% in test [8], 100% in test [9] and 96.9% in test [10].
In the case of `O=S(=O)(/N=C1C=C/C(=N\S(=O)(=O)c2ccccc2)c2ccccc2\1)c1ccccc1`, the growth in [1] was 114%; in test [2] it was 104%; in [3], 101%; in [4] it was 67.1%; in [5] it was 147%; in test [6], 105%. Besides, the growth in test [7] was 99.4%; in [8] it was 117%; in test [9], 71.7%; in [10] it was 87.1%.
Turning to `COc1cc(C2C3=C(COC3=O)N(CCO)c3cc4c(cc32)OCO4)cc(OC)c1O` (configuration not stated), the growth was 25% in [1]; 57.2% in test [2]; 52.7% in test [3]; 57.9% in test [4]; 61.8% in test [5]; 37.9% in test [6]. Further, the growth in test [7] was 60.4%; in [8], -2.62% (active); in test [9], 28.6%; in test [10], 47.6%.
As to `O=S(=O)(OCCO)c1ccccc1`, the growth is 102% in test [1]; 103% in [2]; 96.2% in [3]; 90.4% in test [4]; 100% in test [5]; 104% in test [6]. In addition, the growth was 88.2% in [7], 110% in test [8], 61.8% in test [9] and 108% in test [10].
Take `Clc1ccc(C2=NN(c3ccccc3)[C@H](c3cn(-c4ccccc4)nc3-c3ccccc3)C2)cc1`: the growth was 97.7% in test [1]; 94.9% in test [2]; 103% in test [3]; 94.8% in test [4]; 114% in [5]; 103% in test [6]. In addition, the growth was 99.9% in [7], 109% in [8], 116% in [9] and 93.6% in test [10].
Turning to `Clc1ccc(Nc2nc(Nc3ccccc3)nc(Nc3ccc(-c4cc(-c5ccc(Cl)cc5)on4)cc3)n2)cc1`, the growth was 64.2% in test [1]; 69.5% in test [2]; 64% in [3]; 41.7% in [4]; 52.8% in test [5]; 47.1% in test [6]. Further, the growth in test [7] is 48.2%; in test [8] it was 43.9%; in test [9], 70.5%; in [10] it was 52.2%.
Turning to `COc1cccc(C2CC(=O)Nc3cc4c(cc32)OCO4)c1OC` (configuration not stated), the growth in test [1] is 88.3%; in [2], 110%; in test [3], 103%; in test [4], 72.4%; in test [5] it was 87%; in [6] it was 91.8%. For the same compound, the growth was 78.4% in [7], 77.6% in test [8], 82.1% in test [9] and 87.1% in test [10].
For the compound `O=C(N/N=C/c1ccc(F)cc1)c1[nH]c2ccc(I)cc2c1-c1ccccc1`, the growth in [1] is 71.9%; in [2], 5.92% (active); in [3] it was 32.6%; in test [4] it was 46%; in test [5], 65.2%; in test [6], 36%. The growth in test [7] was 5.08% (active); in [8] it was 39.1%; in test [9], 39.2%; in test [10], 72.5%.
Turning to `Cc1cc(NS(=O)(=O)c2ccc(NC(=O)COc3ccc(-c4cc5ccccc5[nH]4)cc3)cc2)no1`, the growth in test [1] is 27.3%; in [2] it was 54.4%; in [3] it was 39.2%; in test [4], 26.4%; in test [5] it was 52.6%; in test [6], 21.7%. Further, the growth is 57.5% in [7], 42.9% in [8] and -2.31% (active) in [10].
Take `CCOc1ccc(-c2cnnn2-c2nonc2-n2cccc2)cc1`: the growth in test [1] was 18.3%; in test [2] it was 60.9%; in test [3], 40.1%; in test [4] it was 29.8%; in [5], 45.3%; in test [6] it was 47.3%. Also, the results for the growth in test [7], in test [8] and in test [10] were 46.4%, 18.7% and 8.83% (active), respectively.
Regarding `CN1CCN(c2ccc3nc(-c4ccc5nc(-c6ccc(C(F)(F)F)cc6)[nH]c5c4)[nH]c3c2)CC1`, the growth is 103% in test [1]; 81.6% in [2]; 80.3% in test [3]; 105% in test [4]; 101% in test [5]; 55.6% in [6]. Further, the growth is 43% in test [7], 21.2% in [9] and 47.2% in test [10].
